Data on 20 molecules can be found in PubChem BioAssay (NCATS).

Inconclusive results are not listed. Unmarked numbers belong to inactive results. Calls of active or inactive are those of the source. The call rests on the fitted dose curve; in most records, active means well fitted curve in the direction sought with a large enough effect; inconclusive means small, poorly fitted or top-dose-only effect, or another doubt; inactive means no such curve, though single readings can be large; an effect the other way counts as inactive or inconclusive.

For assay [1], the target named is Rap guanine nucleotide exchange factor 3 (Homo sapiens) (UniProt O95398). Briefly: Confirmatory qHTS for antagonist of cAMP-regulated guanine nucleotide exchange factor 3 (EPAC1) (AID 1645880).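 Further: plate controls were DMSO only for no effect and full effect of the ATA control for full effect; nearly all actives have a fitted effect of over 55% in size.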 As to conditions: EPAC1 Rap1B-BODIPY-GDP exchange, fluorescence; activity, negative = inhibition: at 115 µM (top of the series). The essentials: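 Released BODIPY-GDP fluoresces less than Rap1-bound BODIPY-GDP; the signal is followed at 480/540 nm at 5-min intervals over 30 min, after 5 min at room temperature. Reactions contain 100 nM EPAC1, 250 nM RAP1B-BODIPY-GDP and 50 uM GDP; results are normalized to ATA and DMSO.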
Chain of Rap guanine nucleotide exchange factor 3 (Homo sapiens) (O95398 whole entry, looked up): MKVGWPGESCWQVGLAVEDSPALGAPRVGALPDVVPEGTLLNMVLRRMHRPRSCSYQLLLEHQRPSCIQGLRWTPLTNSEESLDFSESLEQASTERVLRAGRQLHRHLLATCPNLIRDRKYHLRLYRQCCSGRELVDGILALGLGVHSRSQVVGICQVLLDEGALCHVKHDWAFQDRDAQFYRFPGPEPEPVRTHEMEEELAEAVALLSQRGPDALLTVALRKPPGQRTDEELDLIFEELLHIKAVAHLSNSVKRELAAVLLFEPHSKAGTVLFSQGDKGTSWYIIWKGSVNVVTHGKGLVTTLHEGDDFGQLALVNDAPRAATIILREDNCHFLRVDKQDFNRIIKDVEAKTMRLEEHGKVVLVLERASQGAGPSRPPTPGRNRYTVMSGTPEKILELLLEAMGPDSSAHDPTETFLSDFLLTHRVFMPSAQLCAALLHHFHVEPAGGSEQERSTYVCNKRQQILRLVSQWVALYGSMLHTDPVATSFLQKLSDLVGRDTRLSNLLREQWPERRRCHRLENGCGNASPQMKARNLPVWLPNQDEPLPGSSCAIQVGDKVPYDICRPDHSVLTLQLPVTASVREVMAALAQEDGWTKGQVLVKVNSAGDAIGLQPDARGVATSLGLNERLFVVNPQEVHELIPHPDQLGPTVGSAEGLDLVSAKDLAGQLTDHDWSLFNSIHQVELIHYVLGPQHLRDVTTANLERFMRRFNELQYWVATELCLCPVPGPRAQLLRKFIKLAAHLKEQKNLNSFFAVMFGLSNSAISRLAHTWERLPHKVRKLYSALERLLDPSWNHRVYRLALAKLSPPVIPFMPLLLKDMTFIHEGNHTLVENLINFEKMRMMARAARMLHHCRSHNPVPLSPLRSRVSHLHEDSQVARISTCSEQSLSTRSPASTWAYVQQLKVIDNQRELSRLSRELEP
For orientation: qHTS replaces the single test concentration by a dilution series.

Assay [2] deals with Rap guanine nucleotide exchange factor 4 (Homo sapiens) (UniProt Q8WZA2). Briefly: Confirmatory qHTS for agonist of cAMP-regulated guanine nucleotide exchange factor 4 (EPAC2) (AID 1645884).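 Further: nucleotide exchange releases bodipy-GDP from Rap1 and this lowers its fluorescence; nearly all actives have a fitted effect of over 65% in size.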 Further: potency means the concentration at half of the fitted maximal effect. On activation: on the % scale 0 is the no-effect control and ±100 the full control effect. As to conditions: EPAC2 GEF activity, Rap1B-BODIPY-GDP fluorescence; series mostly up to 154 µM.
Chain of Rap guanine nucleotide exchange factor 4 (Homo sapiens) (Q8WZA2 whole entry, looked up): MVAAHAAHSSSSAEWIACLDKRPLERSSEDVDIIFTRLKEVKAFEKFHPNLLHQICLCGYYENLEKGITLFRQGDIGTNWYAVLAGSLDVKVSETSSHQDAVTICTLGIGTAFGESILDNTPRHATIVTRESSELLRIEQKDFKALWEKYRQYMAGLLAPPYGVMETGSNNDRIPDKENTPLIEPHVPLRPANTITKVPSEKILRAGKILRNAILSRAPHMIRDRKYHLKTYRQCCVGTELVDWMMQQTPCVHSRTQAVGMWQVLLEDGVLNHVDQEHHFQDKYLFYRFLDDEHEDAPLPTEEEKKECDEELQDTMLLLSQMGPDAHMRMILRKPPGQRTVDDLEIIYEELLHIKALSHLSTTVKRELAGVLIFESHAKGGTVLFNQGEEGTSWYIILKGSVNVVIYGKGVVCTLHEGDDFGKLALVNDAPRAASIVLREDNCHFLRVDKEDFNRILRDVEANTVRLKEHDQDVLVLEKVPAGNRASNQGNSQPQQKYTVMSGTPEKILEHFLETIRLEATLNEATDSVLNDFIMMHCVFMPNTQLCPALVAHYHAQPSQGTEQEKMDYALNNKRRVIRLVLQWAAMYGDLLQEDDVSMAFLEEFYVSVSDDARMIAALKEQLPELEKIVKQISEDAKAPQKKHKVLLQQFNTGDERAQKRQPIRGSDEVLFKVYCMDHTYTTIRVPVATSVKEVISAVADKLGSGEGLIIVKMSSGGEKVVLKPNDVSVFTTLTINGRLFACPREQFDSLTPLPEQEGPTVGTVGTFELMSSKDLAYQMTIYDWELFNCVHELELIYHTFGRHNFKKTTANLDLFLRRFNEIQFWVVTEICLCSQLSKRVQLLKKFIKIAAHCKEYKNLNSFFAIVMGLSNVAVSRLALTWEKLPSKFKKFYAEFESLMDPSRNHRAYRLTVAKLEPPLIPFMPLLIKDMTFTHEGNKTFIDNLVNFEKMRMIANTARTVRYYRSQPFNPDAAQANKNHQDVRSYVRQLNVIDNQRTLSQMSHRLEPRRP
Assay [3] shares this target. The experiment in a line: Confirmatory qHTS for antagonist of cAMP-regulated guanine nucleotide exchange factor 4 (EPAC2) (AID 1645885). Further: nearly all actives have a fitted effect of over 25% in size. Further: potency means the concentration at half of the fitted maximal effect. On activity change, negative = inhibition: on the % scale 0 is the no-effect control and ±100 the full control effect. As to conditions: EPAC2 Rap1B-BODIPY-GDP exchange fluorescence, biochemical; series mostly up to 12.7 µM.
In assay [4] the target is Rap guanine nucleotide exchange factor 3 (Homo sapiens) (UniProt O95398). Briefly: Counterscreen qHTS for antagonist of cAMP-regulated guanine nucleotide exchange factor 3 (EPAC1) (AID 1645888). Further: % of control where 0% means no effect. The following applies: Rap1B-BODIPY-GDP nucleotide exchange, fluorescence; series mostly up to 154 µM. The essentials: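 Measured: fluorescence of BODIPY-GDP bound to Rap1B, which falls as exchange proceeds. Conditions include 50 uM competing GDP, 5 and 30 min reads, and a later cAMP challenge for antagonist detection.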

Take `O=c1[nH]c2ccccc2nc1/C=C(\O)c1cccs1`: the Potency entry in assay [1] and in assay [3] was “inactive” each time. In addition, the activation in assay [2] is 1.73% [at 17.1 µM, percent relative to cAMP agonist control]. In assay [4], the activity change, negative = inhibition was -7.08% [at 30.8 µM].

Take `COC(=O)c1ccccc1C(=O)c1cccc2ccccc12`: the Potency entry in assay [1], in assay [2], in assay [3] and in assay [4] was “inactive” throughout.

In the case of `CN1CCS/C1=C\C=C1/SC(=S)N(CC(=O)O)C1=O`, the Potency result in assay [1], in assay [3] and in assay [4] was “inactive” in each case. The Potency in assay [2] was 79.4 µM (active).

Regarding `O=S1(=O)NC(c2ccccc2)CC(CC2CCCCC2)O1` (stereo not given), the Potency entry in assay [1] and in assay [3] was “inactive” throughout. Further, in assay [2], the activation is 26.6% [at 17.1 µM, percent relative to cAMP agonist control]. The activity change, negative = inhibition in assay [4] is -0.437% [at 30.8 µM].

Turning to `Oc1c(C(c2ccccc2)N2CCN(c3ccccc3)CC2)sc2nc(-c3ccco3)nn12` (stereo not given), the Potency entry in assay [1], in assay [2], in assay [3] and in assay [4] was “inactive” each time.

Regarding `C=CCN1C(=O)c2cccc3c(N4CCCCC4)ccc(c23)C1=O`, the Potency result in assay [1], in assay [3] and in assay [4] was “inactive” throughout. For the same molecule, the Potency in assay [2] was 112 µM (active).

Take `COc1cccc(-n2c(SCC(=O)Nc3ccc(F)cc3F)nc3c([nH]c4ccccc43)c2=O)c1`: the Potency entry in assay [1], in assay [2], in assay [3] and in assay [4] was “inactive” throughout.

Take `CCOC(=O)/C(C#N)=C/c1ccc(N2CCN(Cc3ccccc3)CC2)cc1`: the Potency result in assay [1] and in assay [3] was “inactive” in each case. Moreover, the activation in assay [2] was 10.3% [at 17.1 µM, percent relative to cAMP agonist control]. Also, the activity change, negative = inhibition in assay [4] is 16.8% [at 30.8 µM].

Regarding `COC(=O)C1=CN(C(C)c2ccccc2)C=C(C(=O)OC)C1c1cc(OC)c(OC)c(OC)c1` (stereo not given), the Potency entry in assay [1], in assay [2] and in assay [4] was “inactive” in each case. For the same molecule, the Potency in assay [3] was 26.9 µM (active).

With `CN(C)c1ccc(/C=C/C(=O)c2cccc(Br)c2)cc1`, the Potency result in assay [1] and in assay [3] was “inactive” in each case. Besides, the activation in assay [2] is -16% [at 17.1 µM, percent relative to cAMP agonist control]. The activity change, negative = inhibition in assay [4] was 21.2% [at 30.8 µM].

As to `COC(=O)CC(NC(=S)NC(=O)c1ccccc1)c1ccc(Br)cc1` (stereo not given), the Potency entry in assay [1], in assay [2], in assay [3] and in assay [4] was “inactive” each time.

As for `CC1CCN(c2ccc3c(c2)S(=O)(=O)c2cccc(C(=O)NCc4cccc(F)c4)c2C3=O)CC1`, the Potency result in assay [1], in assay [3] and in assay [4] was “inactive” throughout. For the same molecule, the Potency in assay [2] is 112 µM (active).

With `CC(/C=C/c1ccc(N(C)C)cc1)=N\N=C1\NC(=O)CC(C(=O)Nc2ccccc2)S1` (stereo not given), the Potency result in assay [1] and in assay [3] was “inactive” in each case. Further, the activation in assay [2] is 10% [at 17.1 µM, percent relative to cAMP agonist control]. Further, the activity change, negative = inhibition in assay [4] is -3.02% [at 30.8 µM].

On to `N=C1SC(c2ccccc2)C(=O)N1c1ncc(Cc2ccccc2Cl)s1` (stereo not given), for which the Potency result in assay [1], in assay [2], in assay [3] and in assay [4] was “inactive” in each case.

For `CC(OC(=O)/C(C#N)=C/c1ccc(N(C)C)cc1)C(=O)N(C)Cc1ccccc1` (stereo not given), the Potency result in assay [1] and in assay [3] was “inactive” in each case. Also, the activation in assay [2] is 3.68% [at 17.1 µM, percent relative to cAMP agonist control]. Besides, the activity change, negative = inhibition in assay [4] was -0.358% [at 30.8 µM].

Turning to `CN(C)c1ccc(/C=C(\C#N)C(=O)c2ccccc2)cc1`, the Potency result in assay [1] and in assay [3] was “inactive” each time. In addition, in assay [2], the activation was 17.4% [at 17.1 µM, percent relative to cAMP agonist control]. For the same molecule, the activity change, negative = inhibition in assay [4] is 15.5% [at 30.8 µM].

On to `COc1ccc(OC)c(NC(=S)N2c3ccccc3CC2C)c1` (stereo not given), for which the Potency result in assay [1] and in assay [3] was “inactive” each time. Further, the activation in assay [2] was 12.4% [at 17.1 µM, percent relative to cAMP agonist control]. In addition, in assay [4], the activity change, negative = inhibition is -17.1% [at 30.8 µM].

Consider `COc1ccc(/C(O)=C/c2nc3ccccc3n(-c3ccccc3)c2=O)cc1`, for which the Potency result in assay [1] and in assay [4] was “inactive” in each case. Further, the Potency in assay [2] was 100 µM (active); in assay [3], 75.7 µM (active).

Take `Cc1cccc(-c2nc3nc(C)cc(NCc4ccccc4Cl)n3n2)c1`: the Potency entry in assay [1], in assay [2], in assay [3] and in assay [4] was “inactive” each time.

For `Cc1ccc2cccc(OC(=O)c3c(F)cccc3Cl)c2n1`, the Potency result in assay [1], in assay [2], in assay [3] and in assay [4] was “inactive” each time.
